The test system of assay [1] is Human papillomavirus type 1a protein E7 (residues 44-93). Briefly: small molecules binding HPV E7 44-93 – biochemical, small-molecule microarray, residues 44-93, 635 nm fluorescence, primary screen (AID 1108).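 Further: E7 fragment applied at 1 µg/mL in TBST for 1 h at 4 C; score combines spot fluorescence with its signal to noise ratio.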 The settings on record: fluorescence 635 nm, higher = more signal.
A short description of assay [2]: hepatitis C replication reporter changes, two-sided – Huh7 cells, luciferase reporter, HCV replication inhibitor project, primary screen (AID 1109).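 Further: huh7 hepatoma cells harbouring a luciferase neomycin HCV replicon reporter; luciferase luminescence as measure of HCV replicon replication; test concentration not given here.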 The settings on record: Huh7 HCV replicon luciferase reporter, 48 h; higher = more signal. (In general: In a reporter assay the amount or activity of a reporter protein is the signal.)
Assay [3] concerns the target Left-right determination factor 2 (Homo sapiens) (UniProt O00292). Briefly: small molecules binding LEFTY2 protein – biochemical, small-molecule microarray, 635 nm fluorescence scan, primary screen (AID 1110). The conditions noted are these: higher = more signal.
For assay [4], the target named is Calmodulin-1 (Homo sapiens) (UniProt P0DP23). Briefly: small molecules binding calmodulin-1 with EGTA – biochemical, small-molecule microarray, Cy5-labelled CALM1, profiling panel (AID 1111).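 Further: labelled calmodulin applied in Tris saline Tween buffer holding calcium plus EGTA and DTT.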 The conditions noted are these: Cy5-CALM1 binding fluorescence, higher = more signal.
For assay [5] the target is unchanged. Briefly: small molecules binding Ca-loaded calmodulin-1 – biochemical, small-molecule microarray, Cy5-labelled CALM1, plus calcium, artefact control for SMM control-protein annotation, profiling panel (AID 1112).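 Further: score merges spot fluorescence with signal to noise from triplicate slides.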 The settings on record: Cy5-CALM1 binding fluorescence, higher = more signal.
Assay [6] is described as follows: probe aWnt5a binding to arrayed compounds – biochemical, biotinylated probe, 635/667 nm fluorescence, primary screen (AID 1113).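 Further: score merges 667 nm fluorescence intensity with signal-to-noise per printed feature.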 The conditions noted are these: small-molecule microarray, higher = more signal.
Assay [7] can be described thus: probe aShh binding to arrayed compounds – biochemical, biotinylated probe, 635/667 nm fluorescence, primary screen (AID 1114).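 Further: probe is biotin-labelled aShh protein from a stem cell growth factor screen; measures binding of labelled protein to compounds printed on the slide; score merges feature fluorescence at 667 nm with signal-to-noise.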 The settings on record: small-molecule microarray, higher = more signal.
The nature of assay [8]: probe aNog binding to arrayed compounds – biochemical, biotinylated probe, 635/667 nm fluorescence, primary screen (AID 1115).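 Further: probe is biotinylated aNog protein used at 0.15 µg/mL for 1 h at 4 C; z-score combines 667 nm fluorescence of each spot with its signal to noise.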 The conditions noted are these: small-molecule microarray, higher = more signal.
The target in assay [9] is Torsin-1A-interacting protein 1 (Homo sapiens) (UniProt Q5JTV8). As to the kind of experiment: compound microarray binding of lysate hLAP1 – cell lysate, small-molecule microarray, COS7 lysate, 635/667 nm fluorescence, primary screen (AID 1116). The settings on record: 635 nm fluorescence, higher = more signal.
The target of assay [10] is Alpha-bungarotoxin (Bungarus multicinctus) (UniProt P60615). As to the kind of experiment: compounds binding labelled alpha-BTX control protein – biochemical, small-molecule microarray, Alexa647 label, 635/667 nm fluorescence, artefact control for SMM control protein annotation, profiling panel (AID 1117). The settings on record: alpha-BTX-A647 binding fluorescence, higher = more signal.

Assay [11] addresses Albumin (Bos taurus) (UniProt P02769). Briefly: compounds binding labelled BSA control protein – biochemical, small-molecule microarray, Alexa647 label, 635/667 nm fluorescence, artefact control for SMM control protein annotation, profiling panel (AID 1118).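 Further: score merges 667 nm emission intensity and signal-to-noise per printed compound spot.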 The settings on record: BSA-A647 binding, fluorescence 635 nm, higher = more signal.
Assay [12] in a line: probe aXIP binding to arrayed compounds – biochemical, NeuroSMM set, 635/667 nm fluorescence, primary screen (AID 1119).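 Further: probe is the protein aXip251-270 applied at 1 µg/mL to compound-printed slides; binding of probe to printed compounds measured as 667 nm fluorescence plus signal to noise.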 The settings on record: small-molecule microarray, higher = more signal, called active from +8 up or from −8 down.
Assay [13] is described as follows: probe aNOTCH3 binding on compound microarray – biochemical, small-molecule microarray, 635/667 nm fluorescence, primary screen (AID 1120).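 Further: probe is a biotin-tagged antibody raised against NOTCH3 rather than NOTCH3 protein; score merges spot fluorescence near 667 nm with spot signal to noise.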 The conditions noted are these: higher = more signal.
Assay [14] in a line: probe aNOTCH2 binding on compound microarray – biochemical, small-molecule microarray, 635/667 nm fluorescence, primary screen (AID 1121).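 Further: score merges feature fluorescence read at 667 nm with its signal to noise.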 The settings on record: higher = more signal.
Assay [15] concerns the target Carbonic anhydrase 2 (Homo sapiens) (UniProt P00918). As to the kind of experiment: compounds binding carbonic anhydrase 2 – biochemical, small-molecule microarray, Alexa647-labelled CAII, profiling panel (AID 1122). The conditions noted are these: CAII-A647 binding fluorescence, higher = more signal.
Assay [16] is described as follows: COS7 lysate on small-molecule microarray, probe aHis, 635 nm (AID 1123).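 Further: z-score combines 667nm fluorescence intensity with signal-to-noise per printed compound spot.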 The conditions noted are these: COS7 cell lysate, fluorescence, higher = more signal.
A short description of assay [17]: probe aLAP1 signal on lysate-treated microarray – cell lysate, small-molecule microarray, COS7 lysate, primary screen (AID 1124).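 Further: lysate comes from COS7 cells expressing LAP1 and is applied at 0.3 µg/mL; score merges spot fluorescence near 667 nm with signal-to-noise over triplicate slides.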 The conditions noted are these: probe aLAP1, fluorescence, higher = more signal.
The subject of assay [18] is Sam68 (KHDRBS1). Briefly: compounds binding KHDRBS1 protein – biochemical, small-molecule microarray, 635 nm fluorescence, primary screen (AID 1125).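 Further: score merges 667 nm channel intensity with signal to noise over triplicate slides.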 The settings on record: higher = more signal.
The subject of assay [19] is Chordin-like protein 2 (CHRDL2). Briefly: compounds binding chordin-like 2 – biochemical, small-molecule microarray, 635 nm fluorescence, primary screen (AID 1126).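 Further: printed compound slides probed with Chrdl2 protein at 4 µg/mL for 1 h at 4 C; score merges 667 nm emission intensity with signal to noise over three replicate slides.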 The settings on record: fluorescence 635 nm, higher = more signal.
Assay [20] deals with Concanavalin-A (Canavalia ensiformis) (UniProt P02866). Briefly: compounds binding concanavalin A lectin – biochemical, small-molecule microarray, Alexa647 label, 635 nm, artefact control for SMM control protein annotation, primary screen (AID 1127).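 Further: z combines 667 nm emission intensity with signal-to-noise across three replicate slides.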 The conditions noted are these: ConA-A647 binding fluorescence, higher = more signal.

The source made the active and inactive calls.

Chain of Alpha-bungarotoxin (Bungarus multicinctus) (P60615 whole entry, looked up): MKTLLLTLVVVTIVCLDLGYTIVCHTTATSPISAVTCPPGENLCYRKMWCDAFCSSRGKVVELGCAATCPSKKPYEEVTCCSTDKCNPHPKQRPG
Chain of Concanavalin-A (Canavalia ensiformis) (P02866 whole entry, looked up): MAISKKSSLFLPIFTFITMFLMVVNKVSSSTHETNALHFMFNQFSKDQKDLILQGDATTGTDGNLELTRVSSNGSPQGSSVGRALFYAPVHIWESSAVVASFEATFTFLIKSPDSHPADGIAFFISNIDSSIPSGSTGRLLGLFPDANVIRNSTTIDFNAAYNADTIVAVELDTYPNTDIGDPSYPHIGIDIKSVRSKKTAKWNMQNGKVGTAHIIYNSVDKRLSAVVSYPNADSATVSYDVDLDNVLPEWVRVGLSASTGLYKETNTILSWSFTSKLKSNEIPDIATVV
Chain of Albumin (Bos taurus) (P02769 whole entry, looked up): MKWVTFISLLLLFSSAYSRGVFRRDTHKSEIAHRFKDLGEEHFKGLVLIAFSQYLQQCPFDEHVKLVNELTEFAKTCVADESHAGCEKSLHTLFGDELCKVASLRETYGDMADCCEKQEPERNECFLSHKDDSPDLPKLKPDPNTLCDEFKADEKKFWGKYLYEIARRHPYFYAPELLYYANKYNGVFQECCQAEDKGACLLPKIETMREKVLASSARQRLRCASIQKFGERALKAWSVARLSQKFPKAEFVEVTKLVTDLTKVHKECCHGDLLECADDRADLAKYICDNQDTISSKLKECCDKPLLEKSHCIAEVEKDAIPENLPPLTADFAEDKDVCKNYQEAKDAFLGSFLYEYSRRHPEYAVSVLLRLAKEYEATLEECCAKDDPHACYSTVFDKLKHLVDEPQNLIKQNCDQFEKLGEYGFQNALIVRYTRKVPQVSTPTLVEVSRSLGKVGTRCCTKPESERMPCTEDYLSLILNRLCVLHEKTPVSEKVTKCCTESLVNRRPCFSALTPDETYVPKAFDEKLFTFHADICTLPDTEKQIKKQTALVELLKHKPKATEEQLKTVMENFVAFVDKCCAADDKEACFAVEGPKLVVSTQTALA
Chain of Torsin-1A-interacting protein 1 (Homo sapiens) (Q5JTV8 whole entry, looked up): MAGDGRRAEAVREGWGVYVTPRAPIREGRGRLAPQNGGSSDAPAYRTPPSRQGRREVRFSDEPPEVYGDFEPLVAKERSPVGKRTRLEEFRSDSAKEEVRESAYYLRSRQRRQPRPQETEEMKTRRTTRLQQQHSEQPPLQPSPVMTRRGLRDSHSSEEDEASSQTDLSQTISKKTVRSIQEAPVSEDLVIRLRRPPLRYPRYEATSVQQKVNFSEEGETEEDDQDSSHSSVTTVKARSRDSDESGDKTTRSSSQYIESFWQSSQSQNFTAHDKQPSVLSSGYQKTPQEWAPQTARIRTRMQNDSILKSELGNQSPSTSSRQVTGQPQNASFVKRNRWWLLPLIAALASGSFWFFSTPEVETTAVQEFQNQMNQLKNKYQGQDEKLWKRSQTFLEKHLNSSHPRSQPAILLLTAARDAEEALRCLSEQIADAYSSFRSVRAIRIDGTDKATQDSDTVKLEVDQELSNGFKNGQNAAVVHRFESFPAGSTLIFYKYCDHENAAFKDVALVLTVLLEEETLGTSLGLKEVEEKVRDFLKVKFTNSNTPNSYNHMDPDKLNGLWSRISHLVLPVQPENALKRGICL
Chain of Left-right determination factor 2 (Homo sapiens) (O00292 whole entry, looked up): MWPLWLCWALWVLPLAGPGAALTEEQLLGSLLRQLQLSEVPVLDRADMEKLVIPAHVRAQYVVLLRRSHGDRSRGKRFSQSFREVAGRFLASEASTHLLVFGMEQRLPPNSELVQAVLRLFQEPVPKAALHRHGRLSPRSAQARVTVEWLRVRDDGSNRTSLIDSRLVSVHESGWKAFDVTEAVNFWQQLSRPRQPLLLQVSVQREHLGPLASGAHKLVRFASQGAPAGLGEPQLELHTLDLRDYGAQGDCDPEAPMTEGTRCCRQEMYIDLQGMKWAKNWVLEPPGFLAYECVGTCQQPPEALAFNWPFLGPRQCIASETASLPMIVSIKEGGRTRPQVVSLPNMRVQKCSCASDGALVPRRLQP

`O=C(Nc1cc(Br)ccc1C(=O)NCc1cccc(O)c1)c1ccccc1`: the composite z-score in assay [1] is 0.27; in assay [3] it was 0.547; in [4], 1.48; in assay [5], 0.22; in [6], 0.0297; in [7] it was -0.252. Besides, the composite z-score in [8] was -0.75; in assay [9], 0.888; in assay [10] it was 1.36; in assay [11], 0.8; in [13] it was 0.151; in [14], -0.0901. In addition, the composite z-score in [15] stood at 0.62; in [16] it was 0.891; in assay [17], 0.808; in assay [18], 0.778; in assay [19] it was 0.279; in assay [20] it was 1.18. The molecule further showed a z-score in [2] of -2.32. Besides, the composite Z-score in [12] is -0.0662 (inactive).
For the molecule `NC(=O)NCC#Cc1ccc2c(c1)[C@]1(C(=O)N2)[C@H](c2ccc(O)cc2)N2[C@H](c3ccccc3)[C@H](c3ccccc3)OC(=O)[C@H]2[C@@H]1C(=O)NC[C@H](O)c1ccccc1`, the composite z-score in [1] is -0.631; in [3], -1.67; in assay [4], -0.699; in [5], 0.827; in [6], -0.219; in assay [7], -0.276. The composite z-score is 0.241 in [8]; -0.243 in assay [9]; -2 in [10]; 0.233 in [11]; -0.464 in assay [13]; -0.122 in [14]. Moreover, the composite z-score is -0.051 in assay [15]; 0.327 in assay [16]; 0.469 in assay [17]; -1.03 in assay [18]; -1.12 in [19]; -1.34 in [20]. In [2], the z-score amounted to 0.918. The composite Z-score in assay [12] is -0.539 (inactive).
On to `Cc1cc(C)c(C(O)C2C=CC3C(=O)N(c4ccccc4)C(=O)C3N2Nc2ccccc2)c(C)c1` (stereo not given), for which the composite z-score is 1.16 in assay [1]; 0.109 in assay [3]; 1.6 in assay [4]; 1.03 in assay [5]; 0.216 in assay [6]; -0.0791 in assay [7]. For the same molecule, the composite z-score in assay [8] turned out to be 1.99; in [9], 1.1; in assay [10], 2.38; in assay [11] it was 0.767; in assay [13] it was 0.236; in [14], 0.294. Further, the composite z-score is 0.781 in assay [15]; 2.13 in [16]; 0.0109 in [17]; 1.3 in [18]; -0.194 in [19]; 1.18 in assay [20]. This molecule also returned a z-score in assay [2] of -0.177. Besides, the composite Z-score in assay [12] is 0.0805 (inactive).
`C/C=C/[C@@H](CCn1cc([C@H](O)c2ccccc2)nn1)[Si](C)(C)c1ccc(OC)cc1`: the composite z-score is 0.434 in [1]; -1.32 in assay [3]; -1.34 in assay [4]; -1.35 in [5]; -0.012 in [6]; 0.0639 in [7]. Moreover, the composite z-score in assay [8] is -0.738; in [9], 0.834; in [10] it was 0.478; in assay [11], -0.91; in assay [13], -0.367; in [14], -0.195. The composite z-score in assay [15] was -0.105; in assay [16], 1.15; in assay [17] it was 0.614; in assay [18], -0.123; in assay [19] it was 0.0697; in assay [20], -0.333. In assay [2], the z-score was -2.6. Also, the composite Z-score in [12] was 2.17 (inactive).
On to `CC(C)(C)N1CC=CC23O[C@@H]4C=CCCOC(=O)C4[C@H]2C(=O)N(CCCO)[C@@H]3C1=O` (stereo not given in full), for which the composite z-score was -0.371 in assay [1]; -0.611 in assay [3]; -0.801 in [4]; -0.97 in assay [5]; -0.172 in [6]; -0.0769 in assay [7]. The composite z-score in assay [8] was -0.118; in assay [9], 0.0642; in assay [10] it was -1.39; in [11] it was -2.01; in [13], -0.222; in assay [14] it was -0.177. For the same molecule, the composite z-score is 0.405 in [15]; -0.552 in [16]; -0.0817 in assay [17]; -1.76 in assay [18]; -0.487 in assay [19]; -3.17 in assay [20]. This molecule also yielded a z-score in [2] of -1.17. For the same molecule, the composite Z-score in assay [12] was 0.494 (inactive).
